# Reference: the supplement of paper PMC8728848
# The full list was thinned out, with the strongest signals kept by preference.
# Tests used:
# Experiment in all cases: glycan array binding signal (z-score within array); higher = stronger binding
# Conditions in all cases: glycan notation: IUPAC condensed, linker removed
# [1] = biological target: Fuc(a1-2)Gal(b1-3)GalNAc
# In short: (§1)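 The Consortium for Functional Glycomics database supplied 3228 glycan arrays, of which those lacking an available protein sequence were dropped. The binding signal, a within-array Z-score, was averaged across arrays of the same protein sequence and across linkers. Negative scores can be read as non-binding.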
# [2] = biological target: Fuc(a1-2)Gal(b1-3)GlcNAc
# In short: as §1
# [3] = biological target: Fuc(a1-2)Gal(b1-3)GlcNAc(b1-2)Man(a1-3)[Fuc(a1-2)Gal(b1-3)GlcNAc(b1-2)Man(a1-6)]Man(b1-4)GlcNAc(b1-4)GlcNAc
# In short: as §1
# [4] = biological target: Fuc(a1-2)Gal(b1-3)GlcNAc(b1-3)GalNAc
# In short: as §1
# [5] = biological target: Fuc(a1-2)Gal(b1-3)GlcNAc(b1-3)[Neu5Ac(a2-6)Gal(b1-4)GlcNAc(b1-6)]Gal(b1-4)Glc
# In short: as §1
# [6] = biological target: Fuc(a1-2)Gal(b1-4)GlcNAc(b1-2)Man
# In short: as §1
# [7] = biological target: Fuc(a1-2)Gal(b1-4)GlcNAc6S
# In short: as §1
# [8] = biological target: Fuc(a1-2)Gal6S(b1-4)Glc
# In short: as §1
# [9] = biological target: Fuc(a1-2)[Gal(a1-3)]Gal(b1-4)GlcNAc(b1-2)Man(a1-3)[Fuc(a1-2)[Gal(a1-3)]Gal(b1-4)GlcNAc(b1-2)Man(a1-6)]Man(b1-4)GlcNAc(b1-4)[Fuc(a1-6)]GlcNAc
# In short: as §1
# [10] = biological target: Fuc(a1-2)[GalNAc(a1-3)]Gal(b1-3)GlcNAc(b1-2)Man(a1-3)[Fuc(a1-2)[GalNAc(a1-3)]Gal(b1-3)GlcNAc(b1-2)Man(a1-6)]Man(b1-4)GlcNAc(b1-4)[Fuc(a1-6)]GlcNAc
# In short: as §1
# [11] = biological target: Fuc(a1-2)[GalNAc(a1-3)]Gal(b1-3)GlcNAc(b1-6)GalNAc
# In short: as §1
# [12] = biological target: Gal(a1-3)Gal(b1-4)GlcNAc(b1-3)GalNAc
# In short: as §1
# [13] = biological target: Gal(b1-3)GlcNAc(b1-6)[Gal(b1-3)]GalNAc
# In short: as §1
# [14] = biological target: Gal(b1-3)[Fuc(a1-4)]GlcNAc
# In short: as §1
# [15] = biological target: Gal(b1-4)GlcNAc(b1-2)Man(a1-3)[Gal(b1-4)GlcNAc(b1-2)Man(a1-6)][Gal(b1-4)GlcNAc(b1-4)]Man(b1-4)GlcNAc(b1-4)[Fuc(a1-6)]GlcNAc
# In short: as §1
# [16] = biological target: Gal(b1-4)GlcNAc(b1-2)Man(a1-6)Man(b1-4)GlcNAc(b1-4)GlcNAc
# In short: as §1
# [17] = biological target: Gal3S(b1-3)GalNAc
# In short: as §1
# [18] = biological target: Gal3S(b1-3)[Fuc(a1-4)]GlcNAc
# In short: as §1
# [19] = biological target: Gal6S(b1-4)Glc
# In short: as §1
# [20] = biological target: GalNAc(b1-4)GlcNAc(b1-2)Man
# In short: as §1
# [21] = biological target: GalNAc(b1-6)GalNAc
# In short: as §1
# [22] = biological target: GalNAc3S(b1-4)[Fuc(a1-3)]GlcNAc
# In short: as §1
# [23] = biological target: GalNAc6S(b1-4)GlcNAc
# In short: as §1
# [24] = biological target: GlcNAc(a1-3)Gal(b1-4)GlcNAc
# In short: as §1
# [25] = biological target: GlcNAc(a1-4)Gal(b1-3)GlcNAc
# In short: as §1
# [26] = biological target: GlcNAc(a1-4)Gal(b1-4)GlcNAc(b1-3)Gal(b1-4)GlcNAc(b1-3)Gal(b1-4)GlcNAc
# In short: as §1
# [27] = biological target: GlcNAc(b1-2)Man(a1-3)[GlcNAc(b1-2)Man(a1-6)]Man(b1-4)GlcNAc(b1-4)[Fuc(a1-6)]GlcNAc
# In short: as §1
# [28] = biological target: GlcNAc(b1-2)Man(a1-3)[GlcNAc(b1-4)][GlcNAc(b1-2)Man(a1-6)]Man(b1-4)GlcNAc(b1-4)GlcNAc
# In short: as §1
# [29] = biological target: GlcNAc(b1-2)Man(a1-3)[GlcNAc(b1-4)][GlcNAc(b1-2)Man(a1-6)]Man(b1-4)GlcNAc(b1-4)[Fuc(a1-6)]GlcNAc
# In short: as §1
# [30] = biological target: GlcNAc(b1-4)GlcNAc(b1-4)GlcNAc
# In short: as §1
# [31] = biological target: GlcNAc(b1-4)GlcNAc(b1-4)GlcNAc(b1-4)GlcNAc(b1-4)GlcNAc(b1-4)GlcNAc
# In short: as §1
# [32] = biological target: Man(a1-2)Man(a1-3)[Man(a1-6)]Man(a1-6)[Man(a1-2)Man(a1-3)]Man(b1-4)GlcNAc(b1-4)GlcNAc
# In short: as §1
# [33] = biological target: Man(a1-2)Man(a1-6)[Man(a1-3)]Man(a1-6)[Man(a1-2)Man(a1-2)Man(a1-3)]Man
# In short: as §1
# [34] = biological target: MurNAc(b1-4)GlcNAc
# In short: as §1
# [35] = biological target: Neu5Ac(a2-6)Gal
# In short: as §1
# [36] = biological target: Neu5Ac(a2-6)Gal(b1-4)GlcNAc(b1-2)Man(a1-3)[GlcNAc(b1-2)Man(a1-6)]Man(b1-4)GlcNAc(b1-4)GlcNAc
# In short: as §1
# [37] = biological target: Neu5Ac(a2-6)Gal(b1-4)GlcNAc(b1-3)Gal(b1-4)GlcNAc(b1-3)[Neu5Ac(a2-6)Gal(b1-4)GlcNAc(b1-3)Gal(b1-4)GlcNAc(b1-6)]GalNAc
# In short: as §1
# [38] = biological target: Neu5Ac(a2-6)GalNAc(b1-4)GlcNAc
# In short: as §1
# [39] = biological target: Neu5Ac(a2-6)GlcNAc(b1-4)GlcNAc(b1-4)GlcNAc
# In short: as §1
# [40] = biological target: Neu5Gc(a2-3)Gal(b1-4)GlcNAc
# In short: as §1
binder,measurement,setting,value
NKR-PIC (Mus musculus) (protein) GTGQKPSREKCCVFIQENLNKTTDCSVNLECPQDWLLHRDKCFHVSQVSNTWEEGQADCGRKGATLLLIQDQEELRFLLDSIKEKYNSFWIGLRFTLPDMNWKWINGTTFNSDVLKITGVTENGSCASILGDKVTPESCASDNRWICQKELNHETPSNDSGT,glycan array binding signal (z-score),[1],-0.288
same,glycan array binding signal (z-score),[2],-0.281
same,glycan array binding signal (z-score),[3],-0.138
same,glycan array binding signal (z-score),[4],-0.371
same,glycan array binding signal (z-score),[5],-0.362
same,glycan array binding signal (z-score),[6],-0.316
same,glycan array binding signal (z-score),[7],-0.32
same,glycan array binding signal (z-score),[8],-0.317
same,glycan array binding signal (z-score),[9],-0.335
same,glycan array binding signal (z-score),[10],-0.375
same,glycan array binding signal (z-score),[11],-0.363
same,glycan array binding signal (z-score),[12],-0.361
same,glycan array binding signal (z-score),[13],-0.308
same,glycan array binding signal (z-score),[14],-0.262
same,glycan array binding signal (z-score),[15],-0.225
same,glycan array binding signal (z-score),[16],-0.334
same,glycan array binding signal (z-score),[17],-0.25
same,glycan array binding signal (z-score),[18],-0.318
same,glycan array binding signal (z-score),[19],-0.305
same,glycan array binding signal (z-score),[20],5.67
same,glycan array binding signal (z-score),[21],0.458
same,glycan array binding signal (z-score),[22],-0.38
same,glycan array binding signal (z-score),[23],4.94
same,glycan array binding signal (z-score),[24],3.83
same,glycan array binding signal (z-score),[25],1.3
same,glycan array binding signal (z-score),[26],4.1
same,glycan array binding signal (z-score),[27],-0.287
same,glycan array binding signal (z-score),[28],3.99
same,glycan array binding signal (z-score),[29],3.73
same,glycan array binding signal (z-score),[30],4.83
same,glycan array binding signal (z-score),[31],4.62
same,glycan array binding signal (z-score),[32],-0.325
same,glycan array binding signal (z-score),[33],-0.367
same,glycan array binding signal (z-score),[34],4.79
same,glycan array binding signal (z-score),[35],-0.258
same,glycan array binding signal (z-score),[36],-0.338
same,glycan array binding signal (z-score),[37],-0.332
same,glycan array binding signal (z-score),[38],4.03
same,glycan array binding signal (z-score),[39],5.02
same,glycan array binding signal (z-score),[40],-0.264
